In PubChem BioAssay (NCATS) one finds Potency and outcome data, which are given here for 8 compounds.

Test [1] relates to Nanoluciferase (engineered Oplophorus gracilirostris luciferase). As to the kind of experiment: Primary Nanoluciferase (NLuc) qHTS assay for identification of artifact compounds. (AID 1845222). Also: potency is read from the fitted curve at half-maximal effect. The method in brief:
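Using secreted nanoluciferase in S16 culture medium (0.22 um filtered, 1:55 dilution), compounds were preincubated 15 min at RT. Signal was generated with Nano-Glo reagent (1:100) over 5 min.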

Test [2] in a line: Primary redox qHTS assay for identification of artifact compounds. (AID 1845223). In short, it runs like this: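 Redox-cycling detection via DTT (250 uM final) oxidation coupled to Amplex Red (25 uM)/HRP (250 mU/mL) in HBSS. 15 min preincubation plus 30 min after DTT, room temperature. Ex/Em 525/598 nm; 4-parameter Hill fit against DMSO and 10 uM DA3003.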
(qHTS replaces the single test concentration by a dilution series.)

Test [3] can be described thus: Quantitative High-Throughput drug screen in 47 multiple myeloma cell lines against the NCATS MIPE library collection: Delta47_JCRB cell viability assay (AID 1918925; also: nearly all actives have a fitted effect of over 45% in size; also: potency is read from the fitted curve at half-maximal effect). The method in brief: (§1)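 We plated 500 myeloma cells per well, pinned in MIPE 4.0 compounds, and incubated for 48 hours at 37C. ATP was then quantified with CellTiter-Glo, with DMSO and media-only wells defining 100% and 0%.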

A short description of test [4]: Quantitative High-Throughput drug screen in 47 multiple myeloma cell lines against the NCATS MIPE library collection: AMO1_DSMZ cell viability assay (AID 1918927; also: nearly all actives have a fitted effect of over 30% in size; also: potency is read from the fitted curve at half-maximal effect). In short, it runs like this:
as §1

Test [5] is described as follows: Quantitative High-Throughput drug screen in 47 multiple myeloma cell lines against the NCATS MIPE library collection: ARD_JJKsccE7 cell viability assay (AID 1918929; also: potency is read from the fitted curve at half-maximal effect). In short, it runs like this: as §1
Test [6] is described as follows: Quantitative High-Throughput drug screen in 47 multiple myeloma cell lines against the NCATS MIPE library collection: KMM1_JCRB cell viability assay (AID 1918960). Also: nearly all actives have a fitted effect of over 30% in size. Also: potency is read from the fitted curve at half-maximal effect. In short, it runs like this:
(§2)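 CellTiter-Glo luminescence after 48 h exposure gives viability, scaled between DMSO-only (100%) and media-only (0%) controls. Library compounds are pinned onto 500 myeloma cells per well, incubated at 37C with 5% CO2.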

The nature of test [7]: Quantitative High-Throughput drug screen in 47 multiple myeloma cell lines against the NCATS MIPE library collection: JIM3_ECACC cell viability assay (AID 1918963; also: nearly all actives have a fitted effect of over 35% in size; also: potency is read from the fitted curve at half-maximal effect). The method in brief: (§3)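 Relative luminescence from CellTiter-Glo served as the viability signal, referenced to DMSO-treated (100%) and cell-free medium (0%) controls. Treatment lasted 48 hours at 37C with 500 cells per well.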

Test [8] is described as follows: Quantitative High-Throughput drug screen in 47 multiple myeloma cell lines against the NCATS MIPE library collection: JIM1_ECACC cell viability assay (AID 1918964; also: potency is read from the fitted curve at half-maximal effect). The method in brief: as §1
A short description of test [9]: Quantitative High-Throughput drug screen in 47 multiple myeloma cell lines against the NCATS MIPE library collection: INA6_PLB cell viability assay (AID 1918965; also: nearly all actives have a fitted effect of over 55% in size; also: potency is read from the fitted curve at half-maximal effect). In short, it runs like this:
as §3

Test [10] can be described thus: Quantitative High-Throughput drug screen in 47 multiple myeloma cell lines against the NCATS MIPE library collection: Karpas25_ECACC cell viability assay (AID 1918968; also: nearly all actives have a fitted effect of over 35% in size; also: potency is read from the fitted curve at half-maximal effect). In short, it runs like this: as §1
Test [11] in a line: Quantitative High-Throughput drug screen in 47 multiple myeloma cell lines against the NCATS MIPE library collection: KMS27_JCRB cell viability assay (AID 1918970). Also: nearly all actives have a fitted effect of over 30% in size. Also: potency is read from the fitted curve at half-maximal effect. In short, it runs like this: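 Myeloma cells (500 per well) were exposed to MIPE 4.0 compounds for 48 h at 37 °C, 5% CO2; viability was read as ATP luminescence with CellTiter-Glo, normalized to DMSO-only (100%) and media-only (0%) wells.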

Test [12] can be described thus: Quantitative High-Throughput drug screen in 47 multiple myeloma cell lines against the NCATS MIPE library collection: ARP1_JJKsccF8 cell viability assay (AID 1918928; also: nearly all actives have a fitted effect of over 40% in size; also: potency is read from the fitted curve at half-maximal effect). In short, it runs like this: as §2
Test [13] is described as follows: Quantitative High-Throughput drug screen in 47 multiple myeloma cell lines against the NCATS MIPE library collection: FR4_PLB cell viability assay (AID 1918924; also: nearly all actives have a fitted effect of over 35% in size; also: potency is read from the fitted curve at half-maximal effect). In short, it runs like this: as §3
Test [14] can be described thus: Quantitative High-Throughput drug screen in 47 multiple myeloma cell lines against the NCATS MIPE library collection: Karpas620_DSMZ cell viability assay (AID 1918959). Also: nearly all actives have a fitted effect of over 30% in size. Also: potency is read from the fitted curve at half-maximal effect. The method in brief: as §3
Test [15] is described as follows: Quantitative High-Throughput drug screen in 47 multiple myeloma cell lines against the NCATS MIPE library collection: KHM11_PLB cell viability assay (AID 1918962). Also: nearly all actives have a fitted effect of over 35% in size. Also: potency is read from the fitted curve at half-maximal effect. In short, it runs like this:
as §3

A short description of test [16]: Quantitative High-Throughput drug screen in 47 multiple myeloma cell lines against the NCATS MIPE library collection: H1112_PLB cell viability assay (AID 1918967; also: nearly all actives have a fitted effect of over 30% in size; also: potency is read from the fitted curve at half-maximal effect). In short, it runs like this:
as §1

Test [17] is described as follows: Quantitative High-Throughput drug screen in 47 multiple myeloma cell lines against the NCATS MIPE library collection: EJM_DSMZ cell viability assay (AID 1918926; also: nearly all actives have a fitted effect of over 30% in size; also: potency is read from the fitted curve at half-maximal effect). The method in brief: as §1
Test [18] in a line: Quantitative High-Throughput drug screen in 47 multiple myeloma cell lines against the NCATS MIPE library collection: Karpas417_ECACC cell viability assay (AID 1918961). Also: potency is read from the fitted curve at half-maximal effect. As to conditions: Karpas417 myeloma viability, CellTiter-Glo ATP luminescence, 48 h; viability (% of DMSO): at 45.8 µM (top of the series). The method in brief:
as §3
On the technique in general: In ATP-based viability assays light output follows the ATP content of the culture.

A short description of test [19]: Quantitative High-Throughput drug screen in 47 multiple myeloma cell lines against the NCATS MIPE library collection: JJN3_DSMZ cell viability assay (AID 1918966; also: potency is read from the fitted curve at half-maximal effect; nearly all actives have a fitted effect of over 50% in size). The method in brief: as §1

Results filed as inconclusive are left out. The source made the active and inactive calls. Calls follow the shape of the dose curve; as a rule, active = well fitted curve in the direction sought with a large enough effect; inconclusive = small, poorly fitted or top-dose-only effect, or another doubt; inactive = no such curve, though single readings can be large; an effect the other way counts as inactive or inconclusive.

Turning to `CC(C)C(=O)Nc1ncc(-c2cc(C(F)F)nn2-c2c(Cl)cccc2Cl)s1`, the Potency result in test [1] was “inactive”. Also, the compound was classed as inactive in test [2]. For the same compound, the Potency is 26.4 µM (active) in [3]; 8.33 µM (active) in test [4]; 20.9 µM (active) in test [5]; 16.6 µM (active) in [6]; 23.5 µM (active) in test [7]; 10.5 µM (active) in test [8]. The Potency in test [9] was 23.5 µM (active); in test [10], 20.9 µM (active); in test [11], 14.8 µM (active).
As to `Cc1ccccc1C(C(=O)NC1CCCCC1)N(C(=O)Cn1ccnc1C)c1cccc(F)c1` (stereo not given), the Potency result in test [1], in test [12], in test [6], in [7], in test [9] and in test [11] was “inactive” throughout. The compound was classed as inactive in [2]. Further, the Potency in [3] is 11.8 µM (active); in [10], 18.7 µM (active).
For `O=C(O)c1ccccc1C(=O)Nc1ccc(-c2ccccc2)cc1`, the Potency in [1] was 23.9 µM (active). Further, in test [2], the call was inactive. The Potency entry in test [13], in test [4], in test [12], in test [5], in [14] and in test [6] was “inactive” each time. Also, the Potency entry in [15], in [9], in test [16], in [10] and in test [11] was “inactive” throughout.
For the compound `CC(C)[C@H](CO)Nc1nc(Nc2ccc(C(=O)O)c(Cl)c2)c2ncn(C(C)C)c2n1`, the Potency result in test [1] was “inactive”. For the same compound, the compound was classed as inactive in [2]. For the same compound, in [3], the Potency is 1.48 µM (active).
In the case of `CC(C)(C)OC(=O)N[C@H]1CCCCCC=C[C@@H]2C[C@@]2(C(=O)NS(=O)(=O)C2CC2)NC(=O)[C@@H]2C[C@@H](OC(=O)N3Cc4cccc(F)c4C3)CN2C1=O`, the Potency entry in test [1], in test [13], in test [3], in test [17], in [4] and in test [12] was “inactive” each time. For the same compound, the Potency result in test [15], in test [16] and in test [11] was “inactive” each time.
For the compound `COc1cc(Nc2ncc(F)c(Nc3ccc4c(n3)NC(=O)C(C)(C)O4)n2)cc(OC)c1OC`, the Potency result in test [1], in test [4] and in test [14] was “inactive” each time. Also, in test [2], the result was inactive. Further, the Potency in test [13] is 20.9 µM (active); in [3] it was 1.18 µM (active); in test [12], 5.9 µM (active); in test [10], 1.66 µM (active); in test [11], 11.8 µM (active).
In the case of `Cc1ccn(-c2ccc(-c3ncco3)cc2)c(=O)c1-c1ccc2nc(N)ncc2c1`, the Potency result in [1], in test [13], in test [17], in [12], in [16] and in [11] was “inactive” throughout. Besides, the Potency in [4] was 14.8 µM (active); in [6] it was 13.2 µM (active); in [7] it was 10.5 µM (active); in test [9], 0.662 µM (active); in test [10], 9.35 µM (active).
On to `CCOC(=O)C1=C(N)Oc2ccc(Br)cc2C1C(C#N)C(=O)OCC` (stereo not given), for which the Potency entry in test [1] is “inactive”. In test [2], the call was inactive. In addition, the Potency in test [13] was 20.9 µM (active); in test [3], 14.8 µM (active); in test [17], 20.9 µM (active); in [14] it was 18.7 µM (active); in [6] it was 16.6 µM (active); in test [18] it was 8.33 µM (active). In addition, the Potency in test [15] is 20.9 µM (active); in [7], 23.5 µM (active); in test [9], 18.7 µM (active); in test [19], 20.9 µM (active); in test [16], 16.6 µM (active); in test [10], 20.9 µM (active). Also, in test [11], the Potency is 18.7 µM (active).
